# IMPase Li cell = qHTS Assay for Identifying the Cell-Membrane Permeable IMPase Inhibitors: Potentiation with Lithium. AID 1457, 2008. 0.35% of 210,000 active. Potency, µM (highest dose often 59.4 µM), for the others: at the highest dose activity, negative = IMPase inhibition, hits mostly inhibitors. CHO-M1 cells, IP1 TR-FRET (IP-One), carbachol + lithium; active means well fitted curve in the direction sought with a large enough effect; inconclusive means small, poorly fitted or top-dose-only effect, or another doubt; inactive means no such curve, though single readings can be large; an effect the other way counts as inactive or inconclusive;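 further: IP1 builds up when IMPase is blocked and the TR-FRET signal falls; potency means the concentration at half of the fitted maximal effect; plate controls were basal vehicle for no effect and high inhibitor control for full effect; nearly all actives have a fitted effect of over 50% in size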
#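 CHO cells stably expressing M1 receptor (2000/well, cultured 16–30 h) treated 30 min at 37C with compound plus low lithium. Cytosolic IP1 by TR-FRET (665/620 ratio and 620 channel) after 10 min lysis; AC50 by Hill fit.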
# PNC inhibitor = High Content Assay for Compounds that inhibit the Assembly of the Perinucleolar Compartment. PC3M PTB-GFP, PNC prevalence imaging, 16 h; stronger effect = lower value. activity change (PNC), negative = inhibition, % at 10 µM. 3.1% of 140,000 active. AID 2417, 2010;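 active means readout at or below -70, meaning at least 70% loss of cells showing the perinucleolar compartment, a nuclear body marking cancer cells; inconclusive means readout between -30 and a set limit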;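 further: plate controls were DMSO wells for no effect and camptothecin positive control wells for full effect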
#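 Read-out is percentage of cells bearing a perinucleolar compartment, from automated 20x imaging of fixed, Hoechst-stained PC3M PTB-GFP cells. Cells were seeded 4 h, then exposed 16 h to compound (23 nl of library stock) in duplicate plates.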
# HPGD inh = qHTS Assay for Inhibitors of HPGD (15-Hydroxyprostaglandin Dehydrogenase); 4.3% of 150,000 active; Potency, µM, inactives show at the top dose activity change, negative = inhibition, hits mostly inhibitors; AID 894, 2007; 15-hydroxyprostaglandin dehydrogenase [NAD(+)] (Homo sapiens), P15428; purified HPGD, NADH fluorescence kinetic, PGE2 substrate; further: potency means the concentration at half of the fitted maximal effect
#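 NADH formation kinetics: reaction with 30 uM PGE2 and 1 mM NAD+ (final), 20 nM enzyme, Tris-HCl pH 8 with Tween 20, after 15 min compound preincubation at room temperature. Fluorescence change, last versus first of five reads.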
# 12-hLO inh = qHTS Assay for Inhibitors of 12-hLO (12-human lipoxygenase); Polyunsaturated fatty acid lipoxygenase ALOX12 (Homo sapiens), P18054; purified 12-hLO, xylenol orange hydroperoxide absorbance; AID 1452, 2008; Potency, µM (series often up to 57.1 µM), inactives show at the top dose activity change, negative = inhibition, usual class: inhibitors; 0.12% of 150,000 active; active means well fitted curve in the direction sought with a large enough effect; inconclusive means small, poorly fitted or top-dose-only effect, or another doubt; inactive means no such curve, though single readings can be large; an effect the other way counts as inactive or inconclusive; further: potency means the concentration at half of the fitted maximal effect; nearly all actives have a fitted effect of over 55% in size
#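 Xylenol orange chromogenic assay: hydroperoxide from 12hLO oxidises Fe(II), giving red-shifted Fe(III)-XO absorbance. Conditions: 150 nM enzyme, 40 uM arachidonic acid, 25 mM Hepes pH 7.0, 0.01% Triton X-100, 30 min, room temperature.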
# ALDH1A1 block = qHTS Assay for Inhibitors of Aldehyde Dehydrogenase 1 (ALDH1A1) | 7.3% of 220,000 active | Potency, µM (doses to about 75.3 µM), for inactives: at the top dose activity, negative = inhibition, hits mostly inhibitors | AID 1030, 2008 | Purified ALDH1A1, NADH fluorescence, propionaldehyde substrate | Aldehyde dehydrogenase 1A1 (Homo sapiens), P00352;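 further: potency means the concentration at half of the fitted maximal effect; plate controls were no enzyme wells and a reference inhibitor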
# Target sequence (P00352 whole entry, looked up): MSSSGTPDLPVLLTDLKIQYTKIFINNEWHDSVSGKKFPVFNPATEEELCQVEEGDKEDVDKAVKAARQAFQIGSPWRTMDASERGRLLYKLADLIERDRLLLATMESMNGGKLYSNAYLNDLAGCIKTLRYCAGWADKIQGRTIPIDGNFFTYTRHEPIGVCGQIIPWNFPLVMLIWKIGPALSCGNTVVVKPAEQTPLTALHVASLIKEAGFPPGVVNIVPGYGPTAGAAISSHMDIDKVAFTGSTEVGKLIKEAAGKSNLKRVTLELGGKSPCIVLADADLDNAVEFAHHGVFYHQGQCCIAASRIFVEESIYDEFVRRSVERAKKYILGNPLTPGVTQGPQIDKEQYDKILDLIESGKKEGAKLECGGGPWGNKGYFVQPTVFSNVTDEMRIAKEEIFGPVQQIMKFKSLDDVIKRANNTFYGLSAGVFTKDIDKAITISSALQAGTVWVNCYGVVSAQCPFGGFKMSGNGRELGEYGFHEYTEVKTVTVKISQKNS
# IMPase cell inh = qHTS Assay for Identifying the Cell-Membrane Permeable IMPase Inhibitors | inhibition (IP1 accumulation), % at 46.1 µM | 120,000 tested, under 10 active | AID 901, 2007 | CHO-M1 cells, IP1 accumulation, HTRF TR-FRET ratio; active means well fitted curve in the direction sought with a large enough effect in the signal ratio, not every such curve was filed as active; inconclusive means small, poorly fitted or top-dose-only effect, or a change in a side signal; inactive means no such curve, though single readings can be large or run the other way; the % refers to the signal ratio;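 further: cells stimulated with carbachol in lithium chloride buffer; plate controls were DMSO basal wells for no effect and reference inhibitor wells for full effect; higher means more IMPase inhibition seen as more IP1 and lower FRET ratio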
#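 CHO-M1, 2000 cells/well, cultured 16–30 h; cpd up to 46 uM; carbachol (50 uM solution, stimulation buffer w/ 50 mM LiCl, pH 7.4), 30 min 37C; IP-One TR-FRET, 10 min RT; Ex 320/Em 665, 620; Hill-fit AC50.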
# An asterisk follows results filed as active; ? = inconclusive; nt = no result given; [ ] = remark or other dose. Compounds with a hit are over-represented: about 11% of the library has one in this group of screens. Unless noted, the call rests on the fitted dose curve; in most records, active means well fitted inhibition curve with a large enough effect (not every such curve was filed as active); inconclusive means small, poorly fitted or top-dose-only effect, or another doubt; inactive means no such curve, though single readings can be large or run the other way. Unless noted, on the % scale 0 is the no-effect control and ±100 the full control effect.
SMILES,IMPase Li cell,PNC inhibitor,HPGD inh,12-hLO inh,ALDH1A1 block,IMPase cell inh
CC(C)C1Cc2c(sc3[nH]c(=S)n(Cc4ccccc4)c(=O)c23)CO1 (stereo not drawn),-11%[38.3 µM],?,?,-4%,-16%,3
COc1ccc2[nH]cc(CCNc3ncncc3-c3c(C)noc3C)c2c1,9%,nt,nt,nt,2%,nt
C=CCSC1=C(C#N)C(c2ccccc2Cl)C(C(=O)c2cccs2)C(O)(C(F)(F)F)N1 (stereo not drawn),17%,-1,-9%,-12%,14µM*,nt
Cc1ccc([N+](=O)[O-])c(OCCN2CCC(Cc3ccccc3)CC2)c1,19%,nt,nt,nt,32µM*,nt
CC(=O)c1ccc(NC(=O)c2ncn(-c3ccccc3)n2)cc1,nt,nt,nt,nt,nt,-1
CCc1ccc(C(=O)CC2(O)C(=O)N(CCc3ccccc3)c3ccc(Cl)cc32)cc1 (stereo not drawn),nt,nt,nt,nt,nt,-17
Cc1cccc(OCC(=O)N/N=C/C=C/c2ccco2)c1,13%,-10,-7%,-9%,?,nt
CCC/C=N/NC(=O)c1cccc(Br)c1,7%,nt,nt,nt,25µM*,nt
O=C(CSc1nnc(Cc2cccs2)n1Cc1ccco1)Nc1ccc(Cl)cc1Cl,9%[38.3 µM],10,-20%,?,?,16
CC(C)(C)c1ccc(C(=O)NC2(C(F)(F)F)NC(=O)N(CCc3ccccc3)C2=O)cc1 (stereo not drawn),nt,nt,nt,nt,nt,9
COc1ccccc1CN(CC(=O)NCc1ccco1)C(=O)CNS(=O)(=O)c1ccc(C)cc1,10%[38.3 µM],-15,3%,-8%,22µM*,5
O=C(N/N=C1\CCCc2ccccc21)c1ccccc1Cl,-1%,nt,nt,nt,4%,nt
Cc1cc(N2CCC(C)CC2)c(F)cc1[N+](=O)[O-],-8%,-11,-15%,-14%,10µM*,10
Cc1ccc(C)c(NNC(N)=S)c1,1%,nt,nt,nt,13µM*,nt
COc1ccccc1N/C=C/c1onc(C)c1[N+](=O)[O-],11%,nt,nt,nt,10%,nt
CC(C)(C)c1ccc(C(=O)CC(=O)c2cc(Cl)ccc2O)cc1,40%[38.3 µM],30,-24%,-14%,0%,?
COc1ccccc1Oc1ncnc2c1oc1ccccc12,1%,nt,nt,nt,3%,nt
COC(=O)NC(c1ccc(Cl)cc1)C(C(C)=O)C(=O)OC (stereo not drawn),nt,nt,nt,nt,13%[13.5 µM],nt
COc1ccc(-n2c(=S)[nH]c3cc(C(=O)NCCCN4CCCC4=O)ccc3c2=O)cc1,1%[38.3 µM],-3,-9%,-1%,18µM*,-4
Cc1cc2cc(CN(CCCO)S(=O)(=O)c3cccc4nsnc34)c(=O)[nH]c2cc1C,-2%[38.3 µM],28,-12%,-6%,-1%,6
O=C1COc2ccc(C(=O)C[n+]3cccc(O)c3)cc2N1,nt,nt,nt,nt,20µM*,nt
COC(=O)NC(CC(C)=O)c1cccc(C)c1 (stereo not drawn),nt,nt,nt,nt,2%[13.5 µM],nt
Cc1cccc(-c2nnc(SCC3CNC(=O)O3)n2-c2ccc(Cl)cc2)c1 (stereo not drawn),1%,?,-18%,-3%,1.4µM*,nt
COc1cccc(C(CC(=O)NCC2CCCO2)NS(=O)(=O)c2ccc(C)cc2)c1OC (stereo not drawn),-6%[38.3 µM],?,-3%,0%,10%,4
CCN(CC(=O)Nc1c(C(=O)OC)[nH]c2ccc(C)cc12)c1ccc2c(c1)OCO2,nt,-119*,nt,-14%,14µM*,14
O=S(=O)(Nc1cccc(S(=O)(=O)N2CCOCC2)c1)c1ccc2c(c1)OCCO2,4%,nt,nt,nt,25µM*,nt
NC(=O)c1ccc(-n2c(CCC(=O)O)ccc2-c2cccs2)cc1,-6%,nt,nt,nt,3.2µM*,nt

# Assay outcomes deposited in PubChem BioAssay by National Center for Advancing Translational Sciences (NCATS).
